Laboratory results: the antibiotic and cytotoxicity screens of Wong et al. (2023)
Out of some 39,000 compounds screened, about 3,300 (8.5%) were called active. The list comes from a sample in which actives are over-represented; it also holds similar structures and randomly drawn compounds.

These compounds were tested on HepG2 (assay: cytotoxicity call (relative viability < 0.9)). Settings: 10 µM.

SMILES	cytotoxicity call
C[C@@H]1CCCCO[C@@H](CN(C)Cc2ccc(C(=O)O)cc2)[C@H](C)CN([C@H](C)CO)C(=O)c2cc(NS(=O)(=O)c3ccccc3)ccc2O1	inactive
COc1ccc2c3c([nH]c2c1)[C@H](CO)N(Cc1ccc(cc1)Cl)C[C@]13CCN(CCc2ccccc2)CC1	active
C[C@H]1CN([C@@H](C)CO)C(=O)c2cc(NC(=O)Nc3ccc(F)cc3)ccc2O[C@H]1CN(C)CC1CCCCC1	inactive
C[C@H]1CCCCO[C@@H](CN(C)C(=O)Nc2ccc3c(c2)OCO3)[C@@H](C)CN([C@@H](C)CO)C(=O)c2cc(NS(=O)(=O)c3ccc(F)cc3)ccc2O1	inactive
C[C@@H]1CN([C@H](C)CO)C(=O)Cc2cc(NS(=O)(=O)c3ccc(F)cc3)ccc2O[C@H]1CN(C)CC1CC1	inactive
Cc1ccc(S(=O)(=O)N(C)C[C@@H]2Oc3ncc(C#CC4(O)CCCC4)cc3C(=O)N([C@@H](C)CO)C[C@H]2C)cc1	inactive
C[C@H](CO)N1C[C@H](C)[C@@H](CN(C)S(C)(=O)=O)Oc2c(cccc2N(C)C)C1=O	inactive
O=C(C[C@H]1CC[C@H]2[C@@H](COC[C@@H](O)CN2C(=O)Nc2ccc(F)cc2)O1)NCCCN1CCOCC1	inactive
C[C@@H]1CN([C@@H](C)CO)C(=O)c2cc(NC(=O)Nc3ccc(C(F)(F)F)cc3)ccc2O[C@@H](C)CCCCO[C@@H]1CN(C)Cc1ccncc1	active
Cc1noc(C)c1NC(=O)Nc1ccc2c(c1)CC(=O)N([C@H](C)CO)C[C@@H](C)[C@H](CN(C)S(C)(=O)=O)O2	inactive
CCC(=C/[C@H](C)C/C=C/C(C)=C/[C@@H](C)C(=O)[C@@H](C)[C@H](O)[C@@H](C)C/C(C)=C/C(=O)O)/C=C/[C@@H]1OC(=O)C=C[C@@H]1C	active
O=C(C[C@@H]1CC[C@H]2[C@@H](COC[C@@H](O)CN2S(=O)(=O)c2ccccc2)O1)N[C@@H]1CCN(Cc2ccccc2)C1	inactive
C[C@@H]1CCCCO[C@@H](CN(C)CC2CCCCC2)[C@@H](C)CN([C@H](C)CO)C(=O)c2cc(NC(=O)Nc3ccc(C(F)(F)F)cc3)ccc2O1	active
OCc1cc(O)c2c(O)c3c(O)cccc3c(O[C@@H]3O[C@H](CO)[C@H](O)[C@@H](O)[C@H]3O)c2c1	inactive
C=CCC[C@@H](Cc1ccc(F)cc1)C(=O)OC[C@@H](Cc1c[nH]c2ccccc12)NC(=O)[C@@H](CC=C)CC(=O)N[C@H](CO)Cc1ccccc1	inactive
C[C@@H]1CN([C@@H](C)CO)C(=O)c2cccc(NC(=O)Nc3ccc4c(c3)OCO4)c2O[C@H]1CN(C)Cc1ccc(Cl)c(Cl)c1	inactive
C[C@H]1CCCCO[C@@H](CN(C)Cc2ccccc2)[C@@H](C)CN([C@@H](C)CO)C(=O)c2cc(NC(=O)c3ccccc3)ccc2O1	inactive
COc1ccccc1NC(=O)N(C)C[C@@H]1Oc2ncc(Br)cc2C(=O)N([C@H](C)CO)C[C@H]1C	inactive
C[C@H]1CN([C@@H](C)CO)C(=O)Cc2cc(NS(=O)(=O)c3ccc(F)cc3)ccc2O[C@H]1CN(C)S(=O)(=O)c1ccccc1	inactive
COc1ccc(CN(C)C[C@H]2Oc3ccc(NS(=O)(=O)c4cn(C)cn4)cc3CC(=O)N([C@@H](C)CO)C[C@H]2C)cc1	inactive
CCNC(=O)N1CCN(CCO)CC1	inactive
C[C@@](N)(C(=O)O)c1ccc(-c2nn[nH]n2)cc1	inactive
C=c1cc(C)ccc1=C1NN=C(NC(C)=O)O1	inactive

SMILES	cytotoxicity call
O=C(NCc1ccncc1)C(=O)NC[C@H]1OCCN1S(=O)(=O)c1ccc(F)cc1	inactive
O=C1NC(=O)[C@H]2[C@@H]1[C@H](c1ccccc1)N1[C@@H]3C(=O)NC(=O)[C@@H]3[C@H](c3ccccc3)N21	inactive
COc1ccc(S(=O)(=O)N(C)C[C@@H]2Oc3ccc(NS(=O)(=O)c4ccccc4)cc3C(=O)N([C@@H](C)CO)C[C@@H]2C)cc1	inactive
Cc1nc(N)sc1-c1ccnc(Nc2ccc(N3CCOCC3)cc2)n1	active
C[C@@H]1CCCCO[C@@H](CN(C)C(=O)c2ccccc2)[C@H](C)CN([C@H](C)CO)C(=O)c2cc(NC(=O)Nc3ccc4c(c3)OCO4)ccc2O1	inactive
C[C@H](CO)N1C[C@H](C)[C@@H](CN(C)Cc2ccc(Cl)c(Cl)c2)Oc2c(NC(=O)Nc3ccc(F)cc3)cccc2C1=O	inactive
C[C@@H]1CN([C@@H](C)CO)C(=O)c2cc(NS(=O)(=O)c3cccs3)ccc2O[C@@H](C)CCCCO[C@@H]1CN(C)CC1CCCCC1	inactive
COc1ccc(S(=O)(=O)N(C)C[C@H]2OCCCC[C@H](C)Oc3ccc(NS(=O)(=O)c4ccc(Cl)cc4)cc3C(=O)N([C@@H](C)CO)C[C@H]2C)cc1	inactive
Nc1ncnc2c1CCC2	inactive
COc1ccc(-c2cc(=O)c3c(O)cc(OC)cc3o2)cc1	inactive
COc1ccc(CCNC(=O)[C@@]2(Cc3ccccc3I)c3ccccc3C(=O)N(C3CCCCC3)[C@H]2c2ccc(CO)cc2)cc1	inactive
C[C@H]1CCCCO[C@H](CN(C)C(=O)Nc2ccc(C(F)(F)F)cc2)[C@@H](C)CN([C@@H](C)CO)C(=O)c2cc(NS(=O)(=O)c3cn(C)cn3)ccc2O1	inactive
c1ccc2c(-c3cn[nH]c3)ccnc2c1	inactive
CC(C)(C)OC(=O)C[C@H]1C/C=C/CC[C@H](Cc2ccc(F)cc2)C(=O)O[C@H](c2ccccc2)CNC1=O	inactive
CCOC(=O)CC(=O)N1CCSC1COc1ccccc1OC (centres undefined)	active
CCN1CCCC(OC(=O)C(c2ccccc2)c2ccccc2)C1.Cl (centres undefined)	inactive
COc1ccc(S(=O)(=O)N(C)C[C@H]2OCCCC[C@H](C)Oc3ccc(NC(=O)Nc4ccc(F)cc4)cc3C(=O)N([C@@H](C)CO)C[C@H]2C)cc1	inactive
C[C@H](CO)N1C[C@H](C)[C@H](CN(C)Cc2ccc3c(c2)OCO3)Oc2ccc(NC(=O)Nc3cccc4ccccc34)cc2CC1=O	inactive
C[C@H]1CCCCO[C@H](CN(C)S(=O)(=O)c2ccc(F)cc2)[C@@H](C)CN([C@@H](C)CO)C(=O)c2cc(NC(=O)Cc3ccccc3)ccc2O1	inactive
C[C@@H]1CCCCO[C@@H](CN(C)C(=O)NC2CCCCC2)[C@H](C)CN([C@H](C)CO)C(=O)c2cc(NC(=O)Nc3ccc4c(c3)OCO4)ccc2O1	inactive
C[C@H](CO)N1C[C@H](C)[C@H](CN(C)Cc2ccc(C(=O)Nc3ccccc3N)cc2)Oc2c(NC(=O)c3ccc(-c4nccs4)cc3)cccc2C1=O	inactive
C[C@H]1CCCCO[C@@H](CN(C)C(=O)Nc2ccc3c(c2)OCO3)[C@@H](C)CN([C@@H](C)CO)C(=O)c2cc(NC(=O)Nc3ccc(C(F)(F)F)cc3)ccc2O1	inactive
Cc1ccc(S(=O)(=O)N(C)C[C@H]2Oc3ccc(NC(=O)Nc4cccc5ccccc45)cc3CC(=O)N([C@@H](C)CO)C[C@@H]2C)cc1	inactive

SMILES	cytotoxicity call
C[C@H](CO)N1C[C@H](C)[C@H](CN(C)S(=O)(=O)c2cn(C)cn2)OCCCC[C@H](C)Oc2ccc(NS(=O)(=O)c3ccccc3)cc2C1=O	inactive
C[C@H]1CCCCO[C@H](CN(C)Cc2ccccc2)[C@@H](C)CN([C@@H](C)CO)C(=O)c2cc(NC(=O)Nc3ccc(F)cc3)ccc2O1	active
C[C@@H]1CCCCO[C@@H](CN(C)Cc2ccc(Cl)c(Cl)c2)[C@H](C)CN([C@@H](C)CO)C(=O)c2cc(NS(C)(=O)=O)ccc2O1	inactive
C[C@@H]1CCCCO[C@H](CN(C)Cc2ccccc2)[C@@H](C)CN([C@H](C)CO)C(=O)c2cc(NC(=O)Nc3ccc(F)cc3)ccc2O1	inactive
C[C@@H]1CN([C@@H](C)CO)C(=O)c2cc(NC(=O)Cn3cnnn3)ccc2O[C@@H]1CN(C)Cc1ccc(Oc2ccccc2)cc1	inactive
CCOC(=O)C1=C(C)NC(c2ccccc2)=C(C(=O)OCc2ccc([N+](=O)[O-])cc2)[C@@H]1C#Cc1ccccc1	inactive
Cc1noc(C)c1S(=O)(=O)Nc1ccc2c(c1)C(=O)N([C@@H](C)CO)C[C@H](C)[C@@H](CN(C)Cc1ccc(Cl)c(Cl)c1)OCCCC[C@H](C)O2	inactive
C[C@@H]1CN([C@H](C)CO)C(=O)c2cccc(NC(=O)C3CC3)c2O[C@@H]1CN(C)S(=O)(=O)c1cccs1	inactive
C[C@@H]1CN([C@@H](C)CO)C(=O)c2cccc(NC(=O)CCCCCC(=O)Nc3ccccc3N)c2O[C@@H]1CN(C)Cc1ccccc1	inactive
C=CCOC(=O)[C@H]1[C@@H]2C(=O)O[C@@H](c3ccccc3)[C@@H](c3ccccc3)N2[C@@H](c2ccc(OCCOC(=O)[C@H]3C[C@H]4C(=O)N[C@@H](Cc5ccccc5)C(=O)N4[C@H]3c3ccc(O)cc3)cc2)[C@]12C(=O)Nc1ccc(I)cc12	inactive
O=C(OC1Cc2c(O)cc(O)cc2OC1c1cc(O)c(=O)c2c(O)c(O)cc(C3Oc4cc(O)cc(O)c4CC3O)c2c1)c1cc(O)c(O)c(O)c1 (centres undefined)	inactive
O=C(Nc1ccc(-c2nc3cc(NC(=O)c4ccccc4[N+](=O)[O-])ccc3o2)cc1)c1ccccc1[N+](=O)[O-]	active
O=C1Nc2ccc(I)cc2C1=Cc1cc(Br)c(O)c(Br)c1	active
C[C@H](CO)N1C[C@H](C)[C@H](CN(C)C(=O)Nc2ccc3c(c2)OCO3)OCCCC[C@H](C)Oc2ccc(NC(=O)Nc3ccccc3)cc2C1=O	inactive
COC(=O)[C@H]1[C@H](CO)[C@H]2Cn3c(cccc3=O)[C@H]2N1C(=O)C1CC1	inactive
C[C@@H]1CN([C@@H](C)CO)C(=O)c2cc(NC(=O)Nc3ccc(F)cc3)ccc2O[C@H]1CN(C)Cc1ccc(-c2ccccc2)cc1	active
C[C@H]1CN([C@@H](C)CO)C(=O)c2cccc(NC(=O)Nc3ccc(C(F)(F)F)cc3)c2O[C@@H]1CN(C)Cc1ccc(Cl)c(Cl)c1	active
O=C(C[C@@H]1CC[C@@H]2[C@H](COC[C@H](O)CN2Cc2ccccc2F)O1)N[C@H]1CCN(Cc2ccccc2)C1	inactive
CC=CCC(C)C(O)C1C(=O)NC(CC)C(=O)N(C)CC(=O)N(C)C(CC(C)C)C(=O)NC(C(C)C)C(=O)N(C)C(CC(C)C)C(=O)NC(C)C(=O)NC(C)C(=O)N(C)C(CC(C)C)C(=O)N(C)C(CC(C)C)C(=O)N(C)C(C(C)C)C(=O)N1C (centres undefined)	active
C[C@H]1CCCCO[C@@H](CN(C)C(=O)Nc2ccc3c(c2)OCO3)[C@@H](C)CN([C@@H](C)CO)C(=O)c2cc(NC(=O)Nc3ccc(F)cc3)ccc2O1	inactive
C[C@H]1CCCCO[C@@H](CN(C)Cc2ccc(C(F)(F)F)cc2)[C@@H](C)CN([C@@H](C)CO)C(=O)c2cc(NS(=O)(=O)c3ccc(F)cc3)ccc2O1	inactive
COc1ccc(CN(C)C[C@@H]2OCCCC[C@H](C)Oc3ccc(NC(=O)Nc4ccc(C(F)(F)F)cc4)cc3C(=O)N([C@@H](C)CO)C[C@@H]2C)cc1	active
O=C/C=C/c1ccccc1Cl	inactive
